Measurements taken from article PMC4336329 (PLoS ONE, 2015).
Screen size: about 310,000 compounds; about 2,200 (0.71%) showed an effect of 50% or more. The effect is printed as a negative number. The sample holds strong results, similar compounds and a random draw of the others, so the mix is not that of the screen.

These molecules were tested against human ether-à-go-go-related gene (hERG) potassium channel (human, UniProt Q12809) (assay: primary screen, population patch clamp on CHO cells stably expressing hERG; higher = less effect of the substance).
human ether-à-go-go-related gene (hERG) potassium channel, sequence (Q12809 whole entry, looked up): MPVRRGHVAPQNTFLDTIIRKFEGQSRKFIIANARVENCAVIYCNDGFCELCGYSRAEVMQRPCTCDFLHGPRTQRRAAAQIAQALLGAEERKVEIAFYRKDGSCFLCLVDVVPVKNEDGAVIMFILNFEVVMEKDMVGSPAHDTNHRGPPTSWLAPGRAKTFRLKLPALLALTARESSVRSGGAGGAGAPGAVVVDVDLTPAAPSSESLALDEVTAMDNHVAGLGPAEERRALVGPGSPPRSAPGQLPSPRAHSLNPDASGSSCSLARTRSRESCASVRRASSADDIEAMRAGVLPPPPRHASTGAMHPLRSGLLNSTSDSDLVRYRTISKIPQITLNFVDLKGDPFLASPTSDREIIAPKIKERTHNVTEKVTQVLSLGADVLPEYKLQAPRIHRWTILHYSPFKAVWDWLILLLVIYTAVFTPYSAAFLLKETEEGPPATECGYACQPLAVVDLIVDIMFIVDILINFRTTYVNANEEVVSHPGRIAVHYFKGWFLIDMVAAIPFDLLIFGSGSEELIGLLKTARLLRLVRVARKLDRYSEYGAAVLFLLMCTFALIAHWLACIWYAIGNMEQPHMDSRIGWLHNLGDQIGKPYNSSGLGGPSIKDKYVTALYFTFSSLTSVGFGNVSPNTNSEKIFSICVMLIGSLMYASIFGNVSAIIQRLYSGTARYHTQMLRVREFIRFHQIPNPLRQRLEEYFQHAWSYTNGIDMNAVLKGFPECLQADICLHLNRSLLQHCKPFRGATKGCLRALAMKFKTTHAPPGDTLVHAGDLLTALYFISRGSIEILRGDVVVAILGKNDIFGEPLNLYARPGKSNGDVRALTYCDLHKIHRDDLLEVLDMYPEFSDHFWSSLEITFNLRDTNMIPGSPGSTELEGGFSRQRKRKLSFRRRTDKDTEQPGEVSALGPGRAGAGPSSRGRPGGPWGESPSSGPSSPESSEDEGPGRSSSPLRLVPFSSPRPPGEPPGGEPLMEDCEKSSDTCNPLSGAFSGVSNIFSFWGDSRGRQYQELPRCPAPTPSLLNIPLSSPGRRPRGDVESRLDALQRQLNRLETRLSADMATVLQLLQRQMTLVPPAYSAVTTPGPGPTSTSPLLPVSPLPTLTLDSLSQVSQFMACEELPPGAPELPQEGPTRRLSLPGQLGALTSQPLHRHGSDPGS

SMILES	hERG current change (%, negative = inhibition) at 1uM [%]
Cn1c(SCC(=O)Nc2ccc3c(c2)OCCO3)nnc1-c1ccccn1	6.5
COc1ccc(OCC(O)Cn2c(=N)n(CCN3CCCCC3)c3ccccc32)cc1.Cl (centres unmarked)	-51.2
COc1ccc(CCNC(=O)c2cc3c(=O)n4ccccc4nc3n(Cc3ccco3)c2=N)cc1OC	-74.3
O=S(=O)(c1ccccc1)N(CC(O)CN1CCOCC1)c1ccccc1 (centres unmarked)	9.04
CS(=O)(=O)N1CCN(c2ccccc2NC(=O)c2cc(Br)ccc2Cl)CC1	-1.64
CCCn1c(=N)n(CC(O)c2ccco2)c2ccccc21.Cl (centres unmarked)	-13.8
Cc1ccc(C(=O)c2coc3cc([N+](=O)[O-])c(O)c([N+](=O)[O-])c23)cc1	7.26
O=C(CN1CCN(S(=O)(=O)c2ccc(F)cc2)CC1)Nc1ccc2c(c1)OCO2	-8
CCOC(=O)c1c(NC(=S)Nc2ccccc2)sc2c1CCN(CCc1ccccc1)C2	2.54
CCOC(=O)C1(CCCc2ccccc2)CCN(C2CCC2)CC1	-57.1
COc1ccc(S(=O)(=O)Nc2ccc(-c3ccc(N4CCCC4)nn3)cc2)cc1C	11.6
CC(C)C(NC(=O)OCc1ccccc1)C(=O)OCC(=O)NC1CC1 (centres unmarked)	11.3
N/C(=N\OC(=O)CC1CCCCC1)c1cccc([N+](=O)[O-])c1	13.7
COc1ccc2oc(C(=O)NCc3ccccc3CN3CCCC3)c(C)c2c1	-27.2
O=C(c1ccc(F)cc1)C1CCN(C(=O)c2ccc(F)cc2)CC1	2.31
Cn1cc(CN2CCc3c([nH]c4ccccc34)C2C(C)(C)C)cn1 (centres unmarked)	-3.25
CCOC(=O)C1(CCOc2ccccc2)CCN(Cc2ccc(OC)c(O)c2)CC1	-88.3
COc1ccc(CCN2CC(C(=O)O)CC2=O)cc1OC (centres unmarked)	2.95
O=C1OC(c2ccc(Cl)cc2)/C(=C(/O)c2ccccc2)C1=O (centres unmarked)	2.03
O=C(CN1CCN(C/C=C/c2ccccc2)CC1)Nc1ccc(F)cc1F	-87.4
Cn1c(=O)c2c(nc(SCCN3CCOCC3)n2Cc2ccccc2)n(C)c1=O	-5.7
O=C(Cn1cncc1-c1ccc([N+](=O)[O-])cc1)Nc1ccccc1F	-0.387
CCN1CCCC1Cn1cnc2c([nH]c3cccc(Cl)c32)c1=O (centres unmarked)	-38.7
COc1cccc(CN2CCN(Cc3cccc4nonc34)CC2CCO)c1 (centres unmarked)	-24
CCNc1nnc(-c2ccc(C)cc2)o1	9.37
O=c1[nH]c(CN2CCOCC2)nc2cc(Cl)ccc12	4.78
COC(=O)C1CC(Cl)CN1c1ncc(C(F)(F)F)cc1Cl (centres unmarked)	15.5

SMILES	hERG current change (%, negative = inhibition) at 1uM [%]
COc1ccc(C)cc1NC(=O)C(OC(=O)CNC(=O)c1ccc(Br)cc1)c1ccccc1 (centres unmarked)	11.1
Cc1ccc(C)c2c(SC(C)C(=O)NCc3ccco3)nc(-c3ccccc3)nc12 (centres unmarked)	-71.2
CCN1/C(=C/C(C)=C/c2sc3ccccc3[n+]2CC)Sc2ccccc21.[I-]	10.6
CC(Sc1ccc(Cl)cc1)C(=O)Nc1ccccc1-c1ccccc1 (centres unmarked)	17.4
Cc1cccnc1NC(=O)Nc1cccc2ccccc12	0.589
CCCCn1c(N)c(C(=O)NCCN2CCOCC2)c2nc3ccccc3nc21	-21
Cc1cc(C)c(S(=O)(=O)NCc2ccncc2)c(C)c1	5.64
CCN1CCC(N2CCN(c3ccc(Cl)cc3)CC2)CC1	10.7
CS(=O)(=O)c1cccc(-c2nnc(NC(=O)C3=COCCO3)o2)c1	0.983
Cc1c(C(=O)N2CCC3(CC2)CC(=O)c2ccccc2O3)cccc1[N+](=O)[O-]	-83.9
Cc1ccc(S(=O)(=O)N2CCN(c3ccnc4cc(Cl)ccc34)CC2)cc1C	21.6
COc1cc(CN2CCC(Oc3cc(C(=O)NC4CC4)ccc3OC)CC2)cc(OC)c1	-62
O=C(CSc1ccc2nnc(-c3ccncc3)n2n1)Nc1ccc2c(c1)OCO2	13.8
COc1ccc(C2/C=C\CN(C(=O)c3ccc(C)cc3)[C@H](Cc3ccccc3)C(=O)N2Cc2ccc(F)cc2)cc1 (some centres unmarked)	11.8
CCC(C)NS(=O)(=O)c1ccc(NC(C)=O)cc1 (centres unmarked)	11.2
CCCC[C@@H]1C[C@H]1[C@@H](NC(=O)c1ccco1)c1ccc(Cl)cc1	6.22
COc1ccc(C[C@H]2CN3C(=NC[C@@H]3Cc3ccccc3)N2CCNC(=O)CCC2CCCCC2)cc1	-60.4
COCCCNC(=O)Cn1c(=O)n(CCCCCC(=O)Nc2ccccc2)c(=O)c2sccc21	14
COc1cc(CN2CCN(CCCc3ccccc3)CC2CCO)cc(OC)c1 (centres unmarked)	-46.8
COc1ccccc1CCNC(=O)C(=O)NCC1OCCN1S(=O)(=O)c1cc(F)ccc1F (centres unmarked)	8.74
COc1ccc(CN2CCC(N(CCc3ccccc3)Cc3ccccc3)CC2)c(OC)c1.O=C(O)C(=O)O	-79.8
COc1cc(O)c(C(CCN2CCOCC2)c2ccc3c(c2)OCO3)c(OC)c1 (centres unmarked)	-45.7
N=c1c2c(-c3ccccc3)c(-c3ccccc3)n(Cc3ccco3)c2ncn1Cc1ccco1	-26.8
CCCCN(CC)CCCNC(=O)c1ccc(CS(=O)(=O)c2c(Cl)cccc2Cl)o1	-8.53
COc1ccc(CCN(C)CC(O)COc2ccc(C(C)=O)cc2OC)cc1OC (centres unmarked)	8.67
COc1ccc(CN2CCN(Cc3c[nH]c4ccccc34)CC2)cc1.O=C(O)C(=O)O	-27.2
